CatB mix inh: cathepsin B inhibitors from pooled compounds, primary screen, biochemical, compound mixtures, AMC fluorescence | Purified cathepsin B, AMC dipeptide fluorescence | hit rate 0.06% among 62,000 | inhibition, %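 (ten-compound pools at 5 µM per compound and 50 µM total)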 | AID 488, 2006; in the data active = inhibition above about 22%, passing the limit was not always enough;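 also: 0% = enzyme without compound and 100% = no enzyme blank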
CatS block: inhibitors of human cathepsin S, biochemical, compound mixtures. P25774. recombinant cathepsin S, AMC dipeptide fluorescence, pooled mixtures. inhibition, %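 (tested at 5 µM per compound within 10-compound mixtures)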. hit rate 0.06% among 62,000. AID 501, 2006; in the data active = inhibition above about 32%, passing the limit was not always enough;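 also: 0% = enzyme without compound and 100% = blank without enzyme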
Target sequence (P25774 115-331 limits assumed): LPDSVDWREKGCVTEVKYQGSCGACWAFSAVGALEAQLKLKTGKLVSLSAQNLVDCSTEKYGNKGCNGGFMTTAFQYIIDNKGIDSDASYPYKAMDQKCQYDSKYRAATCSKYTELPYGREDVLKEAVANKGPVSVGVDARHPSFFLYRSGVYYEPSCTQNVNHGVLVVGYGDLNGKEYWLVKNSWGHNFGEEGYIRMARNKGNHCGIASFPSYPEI
CatL block: inhibitors of human cathepsin L, biochemical; purified cathepsin L, fluorogenic substrate, fluorescence; inhibition, %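 (tested at 10 µM)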; hit rate 0.17% among 58,000; in the data active = inhibition above about 45%;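 also: 0% = enzyme with no compound and 100% = no enzyme blank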
CatB inh: human cathepsin B inhibitors, primary screen, biochemical, fluorogenic substrate. P07858. purified cathepsin B, fluorescence. inhibition, %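 (tested at 10 µM)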. hit rate 0.1% among 63,000. AID 453, 2006; in the data active = inhibition above about 21%;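 also: 0% = enzyme with no compound and 100% = no enzyme blank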
C1s inh: complement C1s protease inhibitors, primary screen, biochemical, 10-compound mixtures | purified C1s, fluorogenic AMC substrate, pooled mixtures | Complement C1s subcomponent (Homo sapiens), P09871 | mean inhibition % of two 10-compound mixtures (active compounds read high), % at 5 µM (by protocol) | hit rate 0.16% among 62,000;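 active = inhibition above 20% in each of the two 10-compound mixture wells holding the compound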;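 also: 0% = enzyme wells lacking compound mixture and 100% = no-enzyme blank wells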
Cathepsin G inh: human cathepsin G inhibitors, primary screen, biochemical, pooled compound mixtures, AMC fluorescence. P08311. purified enzyme, AMC-tetrapeptide fluorescence. inhibition, % at 5 µM (by protocol). hit rate 0.2% among 62,000. AID 581, 2007;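 active = inhibition above 20% in each of the two mixture wells holding the compound; inactive = inhibition of 20% or less in either well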;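 also: 0% = enzyme control without mixture and 100% = blank lacking enzyme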
Starred values were filed as active, the others as inactive. Sampled rows, rich in hits. Any-hit rate of the full collection: about 0.58%.

SMILES	CatB mix inh	CatS block	CatL block	CatB inh	C1s inh	Cathepsin G inh
Cn1ncnc2c(=O)n(C)c(=O)nc1-2	80*	70*	85*	83*	-82	7
CC1CN=C(Nc2cccc3ccccc23)S1 (stereo not given)	6	8	23	3	35*	30
O=C1N(CN2CCOCC2)c2ccccc2C1(O)c1c[nH]c2ccccc12 (stereo not given)	3	2	2	0	12	8
CN(C)C(=O)CSc1nnc([C@@H](N)Cc2ccccc2)o1	-3	9	103*	1	0	11
CCCCn1c(O)c(C=NC2CC3CCC2(C)C3(C)C)c(=O)[nH]c1=O (stereo not given)	3	3	9	2	6	9
CCc1cc2c(s1)NC(=O)CN=C2c1cccs1	-2	22	10	1	-12	2

Assay outcomes from PubChem BioAssay.
